Bioassay records as filed in PubChem BioAssay.
Luc counter: blocks Kinase-Glo luciferase, a counter-screen artifact; Q27757; Kinase-Glo luciferase, ATP luminescence, 8 min; Potency, µM (highest dose often 38.3 µM), most hits filed as inhibitors; 0.28% of 200,000 active; AID 1379; further: nearly all actives have a fitted effect of over 60% in size
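Light output from Kinase-Glo luciferase with luciferin and 10 uM ATP in 50 mM imidazole pH 7.2, KCl, MgCl2, Tween 20, BSA; compound pin-delivered, 8-min ambient incubation, then luminescence read.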
Gal4-VP16 FLuc: counter-screen for ROR gamma inhibitors: Gal4-VP16 reporter. Drosophila S2 Gal4-VP16 UAS-luciferase, luminescence, 20 h. Potency, µM (top dose mostly 53.6 µM), usual class: inhibitors. 3.5% of 310,000 active. AID 2546;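 further: Gal4-VP16 expression switched on by copper sulfate through the metallothionein promoter; nearly all actives have a fitted effect of over 50% in size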
RORg inh: ROR gamma (mouse) transcription inhibition. P51450. Drosophila S2 Gal4-RORgamma UAS-luciferase reporter, 20 h. Potency, µM (top dose mostly 53.6 µM), most hits filed as inhibitors. 5.4% of 310,000 active. AID 2551; further: nearly all actives have a fitted effect of over 60% in size
Target sequence (P51450 whole entry, looked up, the tested form may be a part): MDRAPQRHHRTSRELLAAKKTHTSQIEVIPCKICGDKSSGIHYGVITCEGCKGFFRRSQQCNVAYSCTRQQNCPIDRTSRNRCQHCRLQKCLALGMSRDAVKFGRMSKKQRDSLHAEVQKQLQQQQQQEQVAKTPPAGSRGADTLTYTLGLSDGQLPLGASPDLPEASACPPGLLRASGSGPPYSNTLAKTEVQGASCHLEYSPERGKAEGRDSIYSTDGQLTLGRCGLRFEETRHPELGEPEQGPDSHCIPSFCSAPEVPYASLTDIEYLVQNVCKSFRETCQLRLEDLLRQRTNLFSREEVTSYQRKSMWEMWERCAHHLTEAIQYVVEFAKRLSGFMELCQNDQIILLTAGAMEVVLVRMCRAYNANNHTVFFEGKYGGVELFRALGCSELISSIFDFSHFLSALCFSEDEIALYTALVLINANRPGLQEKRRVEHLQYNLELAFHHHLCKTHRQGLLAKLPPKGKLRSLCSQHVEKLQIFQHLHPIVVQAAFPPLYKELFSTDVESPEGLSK
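Using a luciferase readout, inhibitors were identified by reduced reporter activity in Drosophila cells coexpressing a copper-inducible Gal4–ROR gamma fusion and UAS-driven Photinus luciferase, incubated 20 hr after 700 uM copper sulfate.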
Large screens that a line does not name were inactive. An excerpt weighted towards active compounds, which were near 6.4% of everything screened. The call rests on the fitted dose curve; in most records, active means well fitted curve in the direction sought with a large enough effect; inconclusive means small, poorly fitted or top-dose-only effect, or another doubt; inactive means no such curve, though single readings can be large; an effect the other way counts as inactive or inconclusive.

COc1cc(/C=C/C(=O)N2CCCCC2=O)cc(OC)c1OC	Gal4-VP16 FLuc 7.94µM, RORg inh 7.08µM
COc1ccccc1N1CCN(C(=O)c2ccc3[nH]c4c(c3c2)CC(C)CC4)CC1 (configuration not stated)	RORg inh inconclusive
c1ccc(-c2n[nH]c(-c3ccccn3)n2)cc1	Gal4-VP16 FLuc 1.1µM, RORg inh 1.1µM
CC(C)(C)C(=O)N1CCN(c2ccc(Cl)cc2[N+](=O)[O-])CC1	none
CCc1cccc(CC)c1NC(=S)NC(C)c1ccccc1 (configuration not stated)	Gal4-VP16 FLuc inconclusive, RORg inh 4µM
COCCNc1nnc(SCC(=O)c2c[nH]c3ccccc23)s1	Gal4-VP16 FLuc 35µM, RORg inh inconclusive
C[C@]12C[C@@](C)(C=C1/C=C/c1ccc(F)cc1)C(=O)C[C@H]2c1ccc(F)cc1	none
CCOc1ccc(CC2S/C(=N/c3ccccn3)NC2=O)cc1 (configuration not stated)	Gal4-VP16 FLuc 5.01µM, RORg inh 3.16µM
COc1ccc(-c2n[nH]c(=S)n2Cc2ccccc2)cc1OC	Gal4-VP16 FLuc inconclusive, RORg inh 11µM (no result: Luc counter)
C/C(=N/NC(=O)CNC(=O)c1cccs1)c1ccco1	none (no result: Luc counter)
FC(F)Oc1ccc(NC(=S)N2CCN(Cc3ccccc3)CC2)cc1	RORg inh inconclusive
COC(=O)c1c(NC(C)=O)csc1C	none (no result: Luc counter)
Cc1ccc(C2=NN(CC(=O)NCCC(C)C)C(=O)CC2)cc1	none (no result: Luc counter)
COc1cc(-c2nc3ccccn3c2/N=C/c2cccc(F)c2)ccc1O	none
COc1cc(SC)ccc1C(=O)Nc1ccc2c(c1)CCC2	none (no result: Luc counter)
c1ccc(C[C@@H](Nc2cccnc2)c2ccccc2)cc1	none (no result: Gal4-VP16 FLuc, RORg inh)
Cc1cc(C)cc(OCC(=O)OCC(=O)Nc2c(C)n(C)n(-c3ccccc3)c2=O)c1	none
CCc1nnc2c(N(C)S(=O)(=O)c3ccc(C)cc3)nc3ccccc3n12	none (no result: Luc counter)
Cc1cc(C(=O)OCC(=O)NC2CCS(=O)(=O)C2)c2ccccc2n1 (configuration not stated)	none
CC(=O)N1c2ccccc2Nc2ccccc21	Gal4-VP16 FLuc inconclusive, RORg inh inconclusive
COc1ccc(S(=O)(=O)N/N=c2\oc3c(OC)cccc3cc2S(=O)(=O)c2ccc(C)cc2)cc1OC	none
O=C(CN(C(=O)CNC(=O)c1cccs1)c1ccccc1)NC1CCCCC1	none (no result: Luc counter)
COc1ccc(C(=O)N2CCN(c3ccc(NC(=O)c4cccs4)cc3)CC2)cc1	none (no result: Luc counter)
O=S(=O)(Nc1nc2ccccc2nc1Cl)c1cccc(C(F)(F)F)c1	RORg inh inconclusive (no result: Luc counter)
CCOC(=O)C1(Cc2ccc(OC)cc2)CCN(C(=O)CN2CCCCC2=O)CC1	Gal4-VP16 FLuc inconclusive
CCNC(=S)N/N=C(\C)c1ccc2ccccc2c1OC(F)F	Gal4-VP16 FLuc 7.08µM, RORg inh 1.26µM
O=C1C(Cc2ccccc2O)NC(=S)N1c1ccccc1 (configuration not stated)	none (no result: Luc counter)
O=C(O)c1ccc(N=NNc2cccc([N+](=O)[O-])c2)cc1	none
C=C(C)CCC1(C)NC(=O)N(c2ccccc2)N1 (configuration not stated)	none (no result: Luc counter)
C=C1/C(=C\C=C2/CCC[C@]3(C)[C@@H]([C@H](C)/C=C/[C@@H](O)C4CC4)CC[C@@H]23)C[C@@H](O)C[C@@H]1O	none (no result: Luc counter)
COc1cccc(CCc2ccccc2OCC[C@@H]2C[C@@H](O)CN2C)c1	RORg inh 7.08µM
O=C(N/N=C/C=C/c1ccccc1)c1ccc(Br)cc1	Gal4-VP16 FLuc 4.47µM, RORg inh 3.16µM
CC(C)N(Cc1nc(-c2ccc(Cl)cc2)no1)Cc1nccn1C	Gal4-VP16 FLuc inconclusive, RORg inh 5.01µM
COc1cccc(Nc2c3c(nc4c(-c5ccccc5)c(C)nn24)CCC3)c1	Gal4-VP16 FLuc 3.16µM, RORg inh inconclusive
CC(OC(=O)CCN1C(=O)c2cccc([N+](=O)[O-])c2C1=O)C(=O)Nc1cc(Cl)cc(Cl)c1 (configuration not stated)	none
COc1cnc(-c2ccccn2)nc1Oc1ccc(F)cc1F	Gal4-VP16 FLuc inconclusive, RORg inh 5.6µM
CC(C)NC(=O)NC(=O)COC(=O)c1ccccc1F	RORg inh 11.2µM (no result: Luc counter)
Cc1cccc(NC(=S)N/N=C/c2cccc([N+](=O)[O-])c2)c1	RORg inh 1.12µM
C[C@H](NC(=O)c1ccco1)C(=O)N1CCCC1	none (no result: Luc counter)
O=C(OCn1ncc(Br)c(Br)c1=O)c1ccc(F)cc1	Gal4-VP16 FLuc 0.63µM, RORg inh inconclusive
CC[C@H](C)[C@H](NC(=O)CNC(=O)[C@H](CCCNC(=N)N)NC(=O)[C@H](CO)NC(=O)[C@H](C)NC(=O)[C@H](Cc1ccc(O)cc1)NC(=O)[C@H](Cc1c[nH]c2ccccc12)NC(=O)[C@H](C)NC(=O)[C@@H]1CCCN1C(=O)[C@H](CC(N)=O)NC(=O)[C@@H](NC(=O)[C@H](CC(=O)O)NC(=O)[C@@H]1CCCN1C(=O)[C@@H](N)[C@@H](C)O)[C@@H](C)CC)C(=O)N[C@@H](CCCNC(=N)N)C(=O)N1CCC[C@H]1C(=O)N[C@H](C(=O)NCC(=O)N[C@@H](CCCNC(=N)N)C(=O)N[C@@H](Cc1ccccc1)C(N)=O)C(C)C	none (no result: Luc counter)
S=c1nc[nH]c2c1[nH]c1ccccc12	RORg inh 11µM
CC(=O)NS(=O)(=O)c1ccc(N=c2ssc3c2-c2ccc(C)cc2NC3(C)C)cc1	RORg inh inconclusive
CCOc1ccc(N(CC(=O)Nc2cccc(OC)c2)S(=O)(=O)c2c(C)noc2C)cc1	Gal4-VP16 FLuc inconclusive, RORg inh inconclusive
CN(CC1CCCO1)S(=O)(=O)c1ccc(C(=O)Nc2nnc(-c3ccccc3)o2)cc1 (configuration not stated)	Gal4-VP16 FLuc 0.562µM, RORg inh 0.631µM (no result: Luc counter)
O=c1sc(Nc2ccccc2)nc2ccccc12	none
O=c1cc(CCl)[nH]c2nc3ccccc3n12	none (no result: Luc counter)
O=C(NCCO)C(=O)NCC1OCCCN1S(=O)(=O)c1ccc2c(c1)OCCO2 (configuration not stated)	none (no result: Luc counter)
COc1ccc(OC)c(C2C(C(=O)N(C)C)=C(C)Nc3nc4ccccc4n32)c1 (configuration not stated)	none
NNC(=O)c1cncc(Br)c1	none (no result: Luc counter)
Cc1cccc(CNc2nc(-c3ccccc3CN(C)C)nc3ccccc23)c1	Gal4-VP16 FLuc inconclusive, RORg inh 22µM
Cn1cccc1Cc1nnc(SCC(=O)Nc2nccs2)n1CCc1ccccc1	Gal4-VP16 FLuc inconclusive, RORg inh 18µM
O=C1OCCC1Sc1nc2ccccc2c(=O)n1-c1ccc(F)cc1 (configuration not stated)	RORg inh inconclusive
Cc1cccc(CS(=O)(=O)c2ncc(Cl)c(C(=O)Nc3nnc(C(C)C)s3)n2)c1	Gal4-VP16 FLuc inconclusive, RORg inh 0.022µM (no result: Luc counter)
COc1ccc(C)cc1NC(=O)CNC(C)C(=O)Nc1ccc(C(C)=O)cc1 (configuration not stated)	none (no result: Luc counter)
CCOC(=O)c1ccc(S(=O)(=O)N2CCN(C3CCCC3)CC2)cc1	none
O=C(CCC(=O)OCc1ccc(Br)cc1)Nc1ccccc1	none
C[C@H](NC(=O)c1nc[nH]c1C(=O)NC1CCN(C(=O)OC(C)(C)C)CC1)C(=O)OCc1ccccc1	Gal4-VP16 FLuc inconclusive, RORg inh 14µM (no result: Luc counter)
CCCCC(=O)N(C)C	none (no result: Luc counter)
O=C(N/N=C/c1cc(Cl)ccc1O)c1cccnc1	Gal4-VP16 FLuc 0.71µM, RORg inh 1.1µM (no result: Luc counter)
Cc1cc(/C=N/n2cnnc2)c(C)n1-c1ccc(OCc2ccccc2F)cc1	Gal4-VP16 FLuc inconclusive
CC(=O)[C@H]1CC[C@@H]2[C@]1(C)CC=C1[C@@]23C=C[C@]2(C[C@H](O)CC[C@@]12C)[C@H](C(=O)O)[C@@H]3C(=O)O	none (no result: Gal4-VP16 FLuc, RORg inh)
O=[N+]([O-])c1ccc(NC(=S)N2CCc3ccccc32)cc1	Gal4-VP16 FLuc inconclusive, RORg inh 12.6µM (no result: Luc counter)
CN(Cc1ccco1)C(=O)Cn1ncc2c([nH]c3ccccc32)c1=O	RORg inh inconclusive (no result: Luc counter)
CC(=O)N1N=C(c2ccc(C)c([N+](=O)[O-])c2)OC1(C)C	none (no result: Luc counter)
COc1cc(/C=N/NC(=S)NC(C)C)ccc1OCC(=O)Nc1c(C)cc(C)cc1C	Gal4-VP16 FLuc 0.5µM, RORg inh 0.71µM
COc1ccc(-c2n[nH]c(C)c2-c2cnn(-c3ccccc3)c2)c(O)c1	Gal4-VP16 FLuc inconclusive
